PubChem BioAssay AID2501 (Southern Research Specialized Biocontainment Screening …, 2010)
The whole screen tested about 2,200 compounds, of which about 1,200 (55%) were called active. The set was probably picked from earlier hits. The list shows a part of the results. Values without a mark were called inactive. No cut-off is given here; in the data, nearly all actives have IC50 up to about 92 µM.

Assay: counter assay for TAg ATPase ADP read-out – biochemical, ADP-Hunter, fluorescence, counter-screen (AID 2501);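 note: purified T antigen ATPase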;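 for inhibition: 0% = enzyme with vehicle and 100% = reference inhibitor wells; higher means more inhibition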
Conditions: series mostly up to 100 µM

| Structure (SMILES) | IC50 | inhibition |
| --- | --- | --- |
| COc1ccc(-n2c(=O)c3c4c(sc3n3c(=S)[nH]nc23)COC(C(C)C)C4)cc1 (centres undefined) | 16.3 µM (active) | – |
| C/C=C/c1cc(CN2CCN(c3ccc(OC)cc3)CC2)c(O)c(OC)c1 | 32.1 µM (active) | – |
| Cc1ccc(-c2nnc(Nc3ccc(O)cc3)c3ccccc23)cc1S(=O)(=O)NCCO | 5.63 µM (active) | – |
| Cc1[nH]nc2c1C(C(C)c1ccccc1)C(C#N)=C(N)O2 (centres undefined) | inactive | – |
| CC(=O)NCCC1CCCCN1Cc1nc(Cc2cccc(C(F)(F)F)c2)no1 (centres undefined) | – | 18.1% [at 50 µM] |
| COc1ccc2c(c1OC)C(=O)N(c1ccc(O)cc1)C2 | 2.39 µM (active) | – |
| O=Cc1coc2c(ccc3ccccc32)c1=O | 10.1 µM (active) | – |
| Oc1ccc(-c2csc(Nc3cccc4ccccc34)n2)cc1O | 23.6 µM (active) | – |
| N=C1/C(=C\c2coc3ccc(O)cc3c2=O)C(=O)N=C2SC=CN12 | 84.9 µM (active) | – |
| CN=c1scc(C)n1/N=C/c1ccc(O)cc1O | 3.58 µM (active) | – |
| O=C(Nc1nc(-c2ccco2)c(-c2ccco2)s1)c1ccco1 | inactive | – |
| COc1cc(SC#N)ccc1N=Cc1c(C)[nH]n(-c2cccc3ccccc23)c1=O | inactive | – |
| CC(/C=N/n1c(-c2cccnc2)n[nH]c1=S)=C\c1ccccc1 | 38.8 µM (active) | – |
| O=S(=O)(Nc1c(S(=O)(=O)c2ccccc2)c2nc3ccccc3nc2n1C1CCCCC1)c1ccccc1 | inactive | – |
| CCn1cnc2cc(NCc3cccc(OC)c3O)ccc21 | 3.71 µM (active) | – |
| COc1c2ccoc2nc2c(OC)c(O)ccc12 | 11.5 µM (active) | – |
| CC(C)c1ccc(S(=O)(=O)N2CCN(CCC(=O)Nc3ccc(N(C)C)cc3)CC2)cc1 | 12 µM (active) | – |
| CCS(=O)(=O)c1ncc(Cl)c(C(=O)Nc2ccc(S(=O)(=O)N3CCCC(C)C3)cc2)n1 (centres undefined) | inactive | – |
| COc1ccccc1C(C)NS(=O)(=O)c1cccs1 (centres undefined) | inactive | – |
| COC(=O)C1=C(C)N(Cc2ccccc2)C(=NCCCCO)N[C@H]1c1ccccc1 | inactive | – |
| CCCCC(CC)CN=C(N)NC(N)=NCCCCCCN=C(N)NC(N)=NCC(CC)CCCC (centres undefined) | inactive | – |
| COc1cc(/C=N/Nc2nc3ccccc3[nH]c2=O)ccc1O | 8.65 µM (active) | – |

| Structure (SMILES) | IC50 | inhibition |
| --- | --- | --- |
| CCOC(=O)C1=C(N)n2c(s/c(=C\c3ccco3)c2=O)=C(C(=O)OCC)C1c1ccco1 (centres undefined) | inactive | – |
| O=C(CNC(=O)c1ccccc1)OCc1ccc([N+](=O)[O-])cc1 | inactive | – |
| O=C(COc1cccnc1[N+](=O)[O-])c1ccc(Cl)s1 | 39.2 µM (active) | – |
| Cc1ccc(NC(=O)C(CC(C)C)NC(N)=O)cc1Cl (centres undefined) | inactive | – |
| Cc1ccc(C(=O)N2CCN3C(=O)c4ccccc4C23c2ccccc2)cc1 (centres undefined) | inactive | – |
| CCOC(=O)C1=C(O)C(=O)N(Cc2cccnc2)C1c1ccc(OC)cc1 (centres undefined) | inactive | – |
| O=C(O)c1cccc(S(=O)(=O)Nc2ccc3oc(=O)sc3c2)c1 | inactive | – |
| CCCCC/C=C\C/C=C\C/C=C\C/C=C\CCCC(=O)O | inactive | – |
| Cc1ccc(N=c2oc3cc(O)ccc3cc2C(N)=O)cc1 | 17.1 µM (active) | – |
| COc1ccccc1N1CCN(C(=O)C2CCN(S(=O)(=O)c3ccc(C)cc3)CC2)CC1 | inactive | – |
| Cc1occc1C(=O)N/N=C/C=C/c1ccc(N(C)C)cc1 | 12.2 µM (active) | – |
| Nc1ccc(Sc2ccccc2CC(=O)O)cc1 | 16.9 µM (active) | – |
| COc1cc(/C=N/Nc2nc3ccccc3[nH]2)cc(OC)c1O | 6.33 µM (active) | – |
| CCOC(=O)c1c(C)[nH]c(C)c1C(=O)CSc1nc2ccccc2[nH]1 | inactive | – |
| COc1ccc(Nc2ccc(Cl)cc2)c(C(=O)O)c1 | 9.23 µM (active) | – |
| COC(=O)C1=C(O)/C(=C\c2ccc(CNS(=O)(=O)c3ccccc3)o2)N=C1C | inactive | – |
| CCOC(=O)C1=C(C)NC(=S)NC1c1ccc(OC(=O)c2ccco2)cc1 (centres undefined) | inactive | – |
| CCCCN1Cc2c(nc3cc(-c4ccco4)[nH]n3c2=O)C1=O | 9.07 µM (active) | – |
| CCCCN(CC)Cc1ccc(CNC(=S)Nc2ccc(C)cc2Cl)o1 | inactive | – |
| N#Cc1c(Nc2ccccc2C(F)(F)F)s[nH]c1=O | inactive | – |
| Cc1cccc(C)c1NC(=O)C(c1ccc([N+](=O)[O-])cc1)N(C)C(=O)c1ccccn1 (centres undefined) | inactive | – |
| CCN(CC)CCCN(C(=O)c1cccs1)c1nc(-c2ccc(OC)cc2)cs1 | inactive | – |

| Structure (SMILES) | IC50 | inhibition |
| --- | --- | --- |
| N#C/C(=C\c1ccc(O)c(O)c1)C(=O)NCCc1ccccc1 | 5.36 µM (active) | – |
| Nc1ccc(Nc2nc3ccccc3[nH]2)cc1 | 6.24 µM (active) | – |
| COc1ccc(N2CCC(CNC(=S)Nc3ccc(C)cc3C)C2)cc1 (centres undefined) | 10.7 µM (active) | – |
| Cc1ccc(S(=O)(=O)N2[C@@H](c3ccc(Cl)cc3)C(C(=O)O)=CC[C@H]2c2ccc(Cl)cc2)cc1 | inactive | – |
| Cc1nc2cc(-c3ccsc3-n3c(C)ccc3C)[nH]n2c(=O)c1Cl | inactive | – |
| COc1cc(C2OCC3C(c4ccc(OC5OC(CO)C(O)C(O)C5O)c(OC)c4)OCC23)ccc1O (centres undefined) | 8.74 µM (active) | – |
| O=C(O)C1=CC(=C(c2ccc(O)c(C(=O)O)c2)c2ccc(O)c(C(=O)O)c2)C=CC1=O | inactive | – |
| COC/C=C/C1=CC2=CC(=O)C(C)(OC(=O)c3cnc4ccccc4n3)C(=O)C2=CO1 (centres undefined) | inactive | – |
| COc1ccc(/C=N/NC(=O)c2cc(O)c(O)c(O)c2)cc1Cn1cc([N+](=O)[O-])cn1 | inactive | – |
| COc1cc(/C=N/n2c(-c3n[nH]c4c3CCC4)n[nH]c2=S)ccc1O | 5.13 µM (active) | – |
| CCCCOC1(c2ccccc2)NC(=S)NN=C1c1ccccc1 (centres undefined) | 4.2 µM (active) | – |
| COc1cccc2c(N/N=C/c3ccc(O)c(O)c3)cc(C)nc12 | 10.2 µM (active) | – |
| Oc1cc(O)c2c(c1)O[C@H](c1ccc(O)c(O)c1)[C@@H](O)C2 | 11.9 µM (active) | – |
| Cc1nn(C(C)C(=O)O)c2ccccc12 (centres undefined) | inactive | – |
| CSc1nc(O)c(C(c2ccc(OC(C)C)cc2)c2c(O)nc(SC)[nH]c2=O)c(=O)[nH]1 | inactive | – |
| COc1cc(/C=C2/C(=O)c3cccc([N+](=O)[O-])c3C2=O)c(Br)cc1O | 23.4 µM (active) | – |
| Cc1ccc(-c2nc3ncccn3c2NC2CCCCC2)o1 | 6.91 µM (active) | – |
| O=[N+]([O-])/C=C\c1ccc(N2CCOCC2)cc1 | inactive | – |
| O=C(COC(=O)COc1cccc(C(F)(F)F)c1)NC1CCCC1 | inactive | – |
| CSc1cccc(NC(=O)CN2C(=O)c3ccccc3S2(=O)=O)c1 | inactive | – |
